# Gal4-VP16 FLuc – counter-screen for ROR gamma inhibitors: Gal4-VP16 reporter. Potency, µM (highest dose often 53.6 µM), most hits filed as inhibitors. 3.5% of 310,000 active. Drosophila S2 Gal4-VP16 UAS-luciferase, luminescence, 20 h. AID 2546;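 also: Gal4-VP16 expression switched on by copper sulfate through the metallothionein promoter; nearly all actives have a fitted effect of over 50% in size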
# B2AR arrestin – beta2AR (human) beta-arrestin recruitment activity | P07550 | beta-arrestin recruitment to beta2AR, cell-based reporter | Potency, µM (doses to about 46.1 µM), hits mostly activators | 0.02% of 330,000 active | AID 492947; also: nearly all actives have a fitted effect of over 65% in size
# Target sequence (P07550 whole entry, looked up): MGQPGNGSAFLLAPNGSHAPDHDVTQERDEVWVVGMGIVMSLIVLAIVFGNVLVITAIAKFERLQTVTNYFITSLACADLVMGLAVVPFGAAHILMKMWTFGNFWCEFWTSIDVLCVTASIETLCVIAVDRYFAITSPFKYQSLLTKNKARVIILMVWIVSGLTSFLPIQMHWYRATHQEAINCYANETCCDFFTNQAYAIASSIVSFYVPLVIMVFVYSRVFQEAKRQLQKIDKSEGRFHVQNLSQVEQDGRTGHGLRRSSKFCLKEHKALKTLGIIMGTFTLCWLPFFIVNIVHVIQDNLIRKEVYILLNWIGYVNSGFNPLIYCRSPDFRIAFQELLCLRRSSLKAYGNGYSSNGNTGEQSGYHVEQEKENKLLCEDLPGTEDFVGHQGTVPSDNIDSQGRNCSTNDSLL
# TSHR antagonist – human thyrotropin receptor antagonism; P16473; TSHR-expressing cells, TSH-stimulated cAMP HTRF, 2 h; stronger effect = lower value; activity change, negative = inhibition, % at 11.5 µM; 0.2% of 330,000 active; AID 504810;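 active = activity change below a set negative limit, meaning inhibition stronger than a set level, cut at about -70% in these data; inconclusive = activity change between two set negative limits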
#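 TSHR-expressing cells, 200/well, pre-treated with compound, then stimulated with EC80 TSH (4nM final) for 2 hours at 37 deg C. cAMP measured by competitive HTRF: anti-cAMP cryptate antibody in lysis buffer plus cAMP-d2, read after 30 minutes at room temperature.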
# ELG1 repair inh – blocks ELG1-dependent DNA repair in HEK293T cells; HEK293T ELG1-luciferase reporter, luminescence, 16 h; DNA damage induced by 5-fluorouridine; Potency, µM (series often up to 46.1 µM), hits mostly inhibitors; 2.3% of 330,000 active; also: nearly all actives have a fitted effect of over 55% in size
#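 DMSO vehicle served as the neutral condition. Each well held 2,000 cells given 5-fluorouridine plus compound; after 16 hr at 37 °C/5% CO2, ONE-Glo was added and luciferase measured 30 min later.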
# RORgamma inh – inhibitors of mouse ROR gamma transcriptional activity. P51450. Drosophila S2 Gal4-RORgamma UAS-luciferase reporter, 20 h. Potency, µM (doses to about 53.6 µM), hits mostly inhibitors. 5.4% of 310,000 active. AID 2551; also: nearly all actives have a fitted effect of over 60% in size
#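 Stable Schneider cell line, Gal4 DNA-binding domain fused to ROR gamma, UAS-luciferase. Cmpd 1 hr RT → CuSO4 700 uM final → 20 hr RT → luciferase reagent 10 min → luminescence.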
# Hits are given with their value; 0 = inactive; ? = inconclusive; - = not tested or not shown; [ ] = dose if it differs, or a comment. The list is not random: actives were taken first. Their share in the collection is about 7.5%. Unless noted, calls follow the shape of the dose curve; as a rule, active = well fitted curve in the direction sought with a large enough effect; inconclusive = small, poorly fitted or top-dose-only effect, or another doubt; inactive = no such curve, though single readings can be large; an effect the other way counts as inactive or inconclusive.
SMILES,Gal4-VP16 FLuc,B2AR arrestin,TSHR antagonist,ELG1 repair inh,RORgamma inh
Nc1nc(SCC(=O)Nc2cccc(Oc3ccccc3)c2)n[nH]1,0,0,0,0,?
CCOc1ccc(C(=O)Nc2cc(C)ccn2)cc1,10µM,0,0,?,8.9µM
O=C(NC(=S)Nc1ccccc1N1CCCCC1)c1ccc(-c2cccc([N+](=O)[O-])c2)o1,2.2µM,0,0,?,0.5µM
CCOc1ccc(C(=O)Nc2ccccc2N2CCOCC2)cc1,0,0,0,0,0
O=C(Nc1ccc(Cl)cc1Cl)NC1CCCC1,0,0,0,?,0
CCOC(=O)c1sc2nc(COC(=O)c3c(F)cccc3F)[nH]c(=O)c2c1C,0,0,0,0,0
CN(C1CCCCC1)S(=O)(=O)c1ccc(S(=O)(=O)N2CCN(C(=O)c3ccccc3F)CC2)cc1,0,0,0,18µM,0
COc1ccc(CNC(=S)Nc2ccc(F)c(Cl)c2)cc1,?,0,0,0,7.08µM
O=C(N/N=C\c1ccc(Cl)s1)c1cccs1,5.6µM,0,0,?,5.6µM
CN1CCN(c2nc(-c3ccccc3)nc(-c3ccc(F)cc3)c2C#N)CC1,0,0,0,?,0
S=c1[nH]nc(CSCc2ccccc2Cl)n1C1CCCCC1,?,0,0,?,0.5µM
CC(C)c1ccc2[nH]c(O)c(N=NC(=O)c3cccc(S(=O)(=O)Nc4ccc(Cl)cc4)c3)c2c1,0,0,0,0,0
Cc1cccc(CN2CCCC(C(=O)Nc3ccc(-c4cscn4)cc3)C2)c1 (stereo unspecified),0,0,0,0,0
Cn1c(N2CCN(C(c3ccccc3)c3ccccc3)CC2)nc2ccccc21,12.6µM,0,0,?,11.2µM
O=C(CSc1ncc(-c2ccccc2)nn1)NCc1ccco1,0,0,0,0,0
CC(=O)N(C(C)=O)c1ncnc2c1c(-c1ccc(Cl)cc1)nn2C(C)(C)C,0,0,0,0,11µM
CCc1cccc2cc(C(O)CNC(C)(C)C)oc12 (stereo unspecified),0,-,-,-,0
O=C(N/N=C/c1cc(Br)ccc1O)Nc1ccccc1,11µM,0,0,0,2.5µM
O=C(NNC(=S)NC(=O)c1ccccc1)c1ccc(O)cc1,?,0,0,0,?
Cn1c(O)c(N=Nc2nc(-c3ccccc3)cs2)c2ccccc21,?,0,0,?,1.1µM
COc1ccc2nc(Nc3nc4cc5c(cc4s3)OCO5)sc2c1,11µM,0,0,?,4.5µM
COCc1ccc(CN2CCC(C(=O)Nc3cccc(-c4cccc(Cl)c4)c3)CC2)o1,8.9µM,0,0,?,18µM
C=CC(C)(C)c1[nH]c2ccccc2c1C1=C(O)C(=O)C(c2c[nH]c3c(CC=C(C)C)cccc23)=C(O)C1=O,?,-,-,-,0
N#Cc1ccccc1OCC(=O)OCC(=O)N1CCN(C(=O)c2ccco2)CC1,0,0,0,0,0
Cc1ccc(C#CC[N+]2(CC#Cc3ccc(C)cc3)CCCCC2)cc1,7.08µM,0,0,11.6µM,?
SMILES,Gal4-VP16 FLuc,B2AR arrestin,TSHR antagonist,ELG1 repair inh,RORgamma inh
CC(=O)Nc1cccc(NC=C(C#N)C#N)c1,0,0,0,0,0
O=C(CC(=O)c1ccccc1O)c1ccc(F)cc1,?,0,0,?,14.1µM
Cc1ccc(C)c(NC(=S)N(Cc2ccco2)C(C)c2cccs2)c1 (stereo unspecified),5.01µM,0,0,0,2.51µM
CC(/C=N/n1c(C2CCCCC2)n[nH]c1=S)=C\c1ccccc1,10µM,0,0,0,3.5µM
O=C(COC(=O)CCS(=O)(=O)c1ccc(Cl)cc1)NCCc1ccccc1,0,0,0,?,5.6µM
CC[C@@]1(C(=O)OC)N[C@H](CN(C)C(=O)C2CCCCC2)[C@@H]2C(=O)N(Cc3ccccc3)C(=O)[C@@H]21,-,0,0,0,-
O=C(CCCN1C(=O)/C(=C/c2ccccc2)SC1=S)N1CCOCC1,?,0,0,?,0
Cc1nc2ccccn2c1C(=O)N/N=C/c1ccc([N+](=O)[O-])o1,?,0,0,10µM,14µM
Cc1ccc(/C=C/C(=O)NC(=S)N2CCN(C)CC2)cc1,12.6µM,0,0,?,14.1µM
O=C(Nc1nc(-c2ccccc2)cs1)C1COc2ccccc2O1 (stereo unspecified),0,0,0,0,0
COc1ccc(CN(C(=S)Nc2ccccc2)C2CC(=O)N(c3ccc(F)cc3)C2=O)cc1 (stereo unspecified),0,0,0,0,0
Cc1ccccc1N(Cc1cc(=O)[nH]c2ccccc12)C(=O)C(C)C,0,0,0,0,0
COC(=O)N[C@H](C[N+](=O)[O-])c1cccc(C)c1,0,-,-,-,0
O=C(CSc1nnc(-c2ccccc2)o1)N1CCc2ccccc2C1,0,0,0,0,0
COc1ccc(C2C3C=CCC(C)C3C(=O)N2Cc2ccccc2)cc1Cl (stereo unspecified),0,-,-,-,0
O=C(Nc1ccc(N2CCN(C(=O)c3ccco3)CC2)cc1)c1ccc2c(c1)OCO2,0,0,0,18µM,0
O=C(O)c1ccccc1C(=O)Nc1ccccc1,0,0,0,0,0
CCN(CC)C(=O)Cn1c(=O)n(-c2ccccc2)c(=O)c2sccc21,0,0,-80.9,?,0
CCN(CC)c1ccc2cc(C(C)=O)c(=O)oc2c1,0,0,0,?,0
CCCn1cc(SCC(=O)Nc2nnc(C)s2)c2ccccc21,0,0,0,0,?
Cc1nc(N2CCN(C(=O)c3cnccn3)CC2)c2c3c(sc2n1)CC(C(C)(C)C)CC3 (stereo unspecified),0,0,0,0,0
CCn1c(C)c(C(C)=O)c(N2CCCC2)nc1=S,0,0,0,0,7.94µM
CCOC(=O)c1cc(-c2ccccc2)sc1NC(=O)C(C)C,0,0,0,0,?
C=CCn1nc([N+](=O)[O-])nc1Sc1cccc2cccnc12,?,?,0,?,8.91µM
Cc1sc2nc(C(C)C)nc(SCC(=O)NCc3ccco3)c2c1C,?,0,0,?,5µM
SMILES,Gal4-VP16 FLuc,B2AR arrestin,TSHR antagonist,ELG1 repair inh,RORgamma inh
Cc1ccc(N/C=C/C(=O)c2cccs2)cc1,8.91µM,0,0,?,?
COc1ccccc1S(=O)(=O)Cc1ccc(C(=O)N2CCOCC2)o1,0,0,0,0,0
CN(C)S(=O)(=O)c1cccc(NC(=O)c2cccc(S(=O)(=O)N3CCc4ccccc43)c2)c1,-,0,0,16µM,-
Cc1ccsc1/C=N\NC(=O)c1ccc2c(c1)OCO2,?,0,0,?,7.1µM
CN(Cc1cc(=O)n2ccsc2n1)Cc1nc2ccccc2c(=O)[nH]1,?,0,0,0,7.9µM
O=C(Cc1ccc(Cl)cc1)Nc1ccc(Cl)cn1,0,0,0,0,0
S=C(Nc1ccc(Oc2ccc(NC(=S)NC3CCCCC3)cc2)cc1)NC1CCCCC1,?,0,0,0,1µM
Cc1nn(-c2ccccn2)c2nc(-c3cccs3)cc(C(=O)NCc3ccco3)c12,?,0,0,?,14µM
c1cncc(-c2ccc3ncnc(NCc4ccc5c(c4)OCO5)c3c2)c1,-,0,0,?,-
Fc1ccccc1Nc1nc(-c2ccncc2)nc2ccccc12,0,0,0,2.59µM,0

# Source: PubChem BioAssay
